{"source": "PubChem BioAssay AID652115", "about": "(Broad Institute, 2013)", "note": "Values joined by “and” are separate entries in the source; they are usually repeats but may differ in a detail not shown here. Equal entries are not always repeated. Among all 330,000 compounds or so, about 3,800 (1.2%) were called active. Cut-off read from the data, not from the text of the source: active = inhibition above about 15%; inconclusive = no clear call, values can overlap the other calls; inactive = below that. This excerpt belongs to a sample that is enriched for actives. Some compounds were tested as several samples or in several runs, with calls that do not always agree.", "data": [{"molecular_target": "NAD-dependent protein deacylase sirtuin-5, mitochondrial (Homo sapiens) (UniProt Q9NXA8)", "sequence (Q9NXA8 whole entry, looked up)": "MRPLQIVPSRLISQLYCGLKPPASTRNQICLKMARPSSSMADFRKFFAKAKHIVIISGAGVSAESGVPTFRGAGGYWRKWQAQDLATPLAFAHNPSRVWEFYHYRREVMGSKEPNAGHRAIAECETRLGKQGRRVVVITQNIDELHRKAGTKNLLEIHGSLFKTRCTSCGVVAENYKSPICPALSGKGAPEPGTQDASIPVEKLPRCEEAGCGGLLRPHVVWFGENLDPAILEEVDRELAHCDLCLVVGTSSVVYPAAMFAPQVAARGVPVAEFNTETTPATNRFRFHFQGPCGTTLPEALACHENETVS", "test": "SIRT5 desuccinylase inhibitors, primary screen, biochemical, fluorescence imaging, single point, set 5 (AID 652115)", "conditions": "Purified SirT5, succinyl-peptide AMC, trypsin-coupled fluorescence; at 15 µM; stronger effect = higher value", "values": [{"smiles": "CN1c2ccc(C3=CCCCC3)cc2[C@@H]2[C@@H](CCN2S(=O)(=O)c2ccccc2F)[C@H]1CO", "inhibition": "3.11% (inactive)"}, {"smiles": "CC=Cc1ccc2n(c1=O)C[C@H]1[C@H](CO)[C@@H](C(=O)NCC3CC3)N(Cc3nccs3)[C@@H]21", "note": "(mixture of isomers)", "inhibition": "1.01% (inactive)"}, {"smiles": "Nc1ccccc1-c1cn(CC(=O)Nc2ccon2)nn1", "inhibition": "-0.431% (inactive)"}, {"smiles": "CO[C@@H](CN(C)C(=O)c1cnccn1)[C@@H](C)CN([C@@H](C)CO)S(=O)(=O)c1ccc(F)cc1", "inhibition": "3.39% (inactive)"}, {"smiles": "CO/N=C(\\C(=O)N[C@@H]1C(=O)N2C(C(=O)O)=C(COC(C)=O)CS[C@H]12)c1csc(N)n1", "note": "(stereo in doubt)", "inhibition": "-2.03% (inactive) and -4% (inactive) and 22.2% (active)"}, {"smiles": "COc1ccc2c3c(n(C)c2c1)[C@@H](CO)N(CC1CC1)CC31CN(C(=O)c2cccc(F)c2)C1", "inhibition": "1.38% (inactive)"}, {"smiles": "CO[C@@H]1CN(C)C(=O)c2cc(NS(=O)(=O)c3cccc(F)c3)ccc2OC[C@@H](C)NC[C@@H]1C", "inhibition": "-3.7% (inactive)"}, {"smiles": "Cc1noc(C)c1NC(=O)N[C@@H]1C=C[C@@H](CC(=O)Nc2ccccc2)O[C@H]1CO", "inhibition": "32.2% (active)"}, {"smiles": "CN(C)CC(=O)Nc1ccc2c(c1)[C@@H]1C[C@H](CC(=O)NCc3ccc(Cl)cc3)O[C@@H](CO)[C@@H]1O2", "inhibition": "4.86% (inactive)"}, {"smiles": "COc1ccc(S(=O)(=O)Nc2ccc3c(c2)C(=O)N([C@@H](C)CO)C[C@H](C)[C@H](CN(C)S(=O)(=O)c2ccc(F)cc2)OCCCC[C@@H](C)O3)cc1", "inhibition": "11.3% (inactive)"}, {"smiles": "COc1ccc2c3c(n(C)c2c1)[C@@H](CO)N(Cc1ccncc1)CC31CN(C(=O)C2CCC2)C1", "inhibition": "2.18% (inactive)"}, {"smiles": "O=S1(=O)CC(N2CCN(CCO)CC2)CN1Cc1cn(Cc2cccc(Cl)c2)nn1", "note": "(stereo not given)", "inhibition": "-5.71% (inactive)"}, {"smiles": "Cn1cnc(CCNC(=O)C[C@H]2CC[C@@H]3[C@H](COC[C@@H](O)CN3C(=O)Nc3ccc(Cl)cc3)O2)c1", "inhibition": "3.58% (inactive)"}, {"smiles": "CO[C@H]1CN(C)C(=O)c2cc(NC(=O)Nc3ccccc3F)ccc2OC[C@H](C)N(C)C[C@H]1C", "inhibition": "-12% (inactive)"}, {"smiles": "COCC(=O)N1CC(=O)N2[C@H](C1)[C@H](c1ccc(C#CC3CCCCC3)cc1)[C@@H]2CO", "inhibition": "-2.8% (inactive)"}, {"smiles": "CN(C)C(=O)c1cccc(-c2ccc3n(c2=O)C[C@H]2N[C@@H]3[C@@H](C(=O)NC3CCC3)[C@@H]2CO)c1", "inhibition": "-48.3% (inactive)"}, {"smiles": "COc1cnc(SCc2ccc(Cl)c(Cl)c2)nc1Cl", "inhibition": "-1.51% (inactive)"}, {"smiles": "O=C(N/N=C/c1ccco1)c1ccc(NC(=O)C2CC2)cc1", "inhibition": "0.297% (inactive)"}, {"smiles": "CN(C)[C@@H]1C(=O)C(C(N)=O)=C(O)[C@@]2(O)C(=O)C3=C(O)c4c(O)ccc(Cl)c4[C@@H](O)[C@H]3C[C@@H]12", "inhibition": "6.39% (inactive)"}, {"smiles": "Cc1ccc(SCCC(=O)NC(C(C)C)C(C)C)cc1", "inhibition": "15.4% (active)"}, {"smiles": "CCC(=O)N1[C@@H]2c3ccc(-c4ccc(F)cc4)c(=O)n3C[C@H]1[C@H](CO)[C@H]2C(=O)N(C)C", "inhibition": "-32.2% (inactive)"}, {"smiles": "COCC#Cc1ccc([C@H]2[C@@H](CO)N3C(=O)CN(C(=O)C4CCCC4)C[C@@H]23)cc1", "inhibition": "0.614% (inactive)"}, {"smiles": "COc1cccc(/C=C2\\SC(=S)N(CCCC(=O)N3CCOCC3)C2=O)c1", "inhibition": "-0.302% (inactive)"}, {"smiles": "C[C@@H]1CCCCO[C@H](CN(C)S(=O)(=O)c2cn(C)cn2)[C@@H](C)CN([C@@H](C)CO)C(=O)c2cc(NC(=O)c3ccncc3)ccc2O1", "inhibition": "0.794% (inactive)"}, {"smiles": "COCC(=O)Nc1ccc2c(c1)C(=O)N(C)C[C@@H](OC)[C@@H](C)CN(C(=O)Cc1ccccn1)[C@@H](C)CO2", "inhibition": "-3.53% (inactive)"}, {"smiles": "CO[C@@H]1CC[C@H]2CCN(C)C(=O)[C@@H](C)CN(C)C(=O)c3cccc(C#N)c3OC[C@@H]1O2", "inhibition": "-2.44% (inactive)"}, {"smiles": "COc1ccc(S(=O)(=O)Nc2ccc3c(c2)C(=O)N([C@@H](C)CO)C[C@H](C)[C@@H](CN(C)S(=O)(=O)c2ccc(C)cc2)OCCCC[C@@H](C)O3)cc1", "inhibition": "4.83% (inactive)"}, {"smiles": "Cc1ccccc1C(=O)NCCN=C1NS(=O)(=O)c2ccccc21", "inhibition": "1.57% (inactive)"}, {"smiles": "C/C=C/c1ccccc1[C@@H]1[C@@H](CO)N(S(=O)(=O)c2cccc(F)c2)[C@H]1C#N", "inhibition": "2.5% (inactive)"}, {"smiles": "COc1cccc(OCC(=O)Nc2ccccc2C(N)=O)c1", "inhibition": "29.5% (active)"}, {"smiles": "COCC(=O)N1C[C@@H](C)[C@H](OC)CN(C)C(=O)c2cc(NC(=O)c3cc(C)on3)ccc2OC[C@@H]1C", "inhibition": "-4.63% (inactive)"}, {"smiles": "C[C@@H]1CN([C@H](C)CO)C(=O)c2cc(C#CC3CCCC3)cnc2O[C@H]1CN(C)S(C)(=O)=O", "inhibition": "-4.07% (inactive)"}, {"smiles": "COCCCNC(=S)N(Cc1ccccc1)Cc1ccc(F)cc1", "inhibition": "15.1% (active)"}, {"smiles": "CCNC(=O)c1cc2c(c(-c3cccc(C4=CCCC4)c3)n1)[C@H](CCO)N([S@@](=O)C(C)(C)C)C2", "inhibition": "13.7% (inactive)"}, {"smiles": "CN1C(=O)c2cc(NC(=O)c3cscn3)ccc2OC[C@@H]2O[C@H](CC(=O)N3CCCCC3)CC[C@H]21", "inhibition": "10.6% (inactive)"}, {"smiles": "O=C(C[C@H]1CC[C@H](NS(=O)(=O)c2ccccc2)[C@H](CO)O1)NCc1ccncn1", "inhibition": "6.51% (inactive)"}, {"smiles": "CC(C)NC(=O)Nc1cccc2c1O[C@H](CN(C)S(=O)(=O)c1cccs1)[C@@H](C)CN([C@H](C)CO)C2=O", "inhibition": "23.7% (active)"}, {"smiles": "O=C1c2ccccc2NC(c2ccc(-c3cccc(Cl)c3)o2)N1O", "note": "(stereo not given)", "inhibition": "1.64% (inactive)"}, {"smiles": "C[C@@H]1CN([C@H](C)CO)S(=O)(=O)c2ccc(C#CC3CCCC3)cc2O[C@@H]1CN(C)C(=O)Cc1ccncc1", "inhibition": "6.26% (inactive)"}, {"smiles": "C[C@H](O)C#Cc1ccc2c(c1)O[C@@H](CN(C)C(=O)C1CCCCC1)[C@H](C)CN([C@@H](C)CO)S2(=O)=O", "inhibition": "5.37% (inactive)"}, {"smiles": "O=C(C[C@@H]1C[C@H]2c3cc(NS(=O)(=O)c4ccc(F)cc4)ccc3O[C@H]2[C@H](CO)O1)NCCc1ccccc1", "inhibition": "1.01% (inactive)"}, {"smiles": "COc1ccc(C#Cc2ccc3c(c2)[C@]2(C(=O)N3)[C@H](c3ccccc3OCCO)N3[C@H](c4ccccc4)[C@H](c4ccccc4)OC(=O)[C@H]3[C@@H]2C(=O)N2CCCCCCC2)cc1", "inhibition": "0.608% (inactive)"}, {"smiles": "CCN(CC)c1ncnc2c1ncn2[C@H]1CN(Cc2cccs2)C[C@@H](CO)O1", "inhibition": "0.751% (inactive)"}, {"smiles": "CC(C)CC#Cc1ccc2c(c1)O[C@H](CN(C)S(=O)(=O)c1cccc(F)c1)[C@@H](C)CN([C@@H](C)CO)S2(=O)=O", "inhibition": "19.1% (active)"}, {"smiles": "C[C@@H]1CCCCO[C@@H](CN(C)S(C)(=O)=O)[C@H](C)CN([C@@H](C)CO)C(=O)c2cc(NS(=O)(=O)c3cccs3)ccc2O1", "inhibition": "-3.17% (inactive)"}, {"smiles": "O=C(C[C@@H]1C[C@H]2c3cc(NC(=O)C4CCC4)ccc3O[C@H]2[C@@H](CO)O1)NCc1ccc2c(c1)OCO2", "inhibition": "5.03% (inactive)"}, {"smiles": "CN(C)c1ccc2c(c1)[C@H]1C[C@H](CC(=O)NCc3ccc(Cl)cc3)O[C@H](CO)[C@H]1O2", "inhibition": "15.9% (active)"}, {"smiles": "C[C@@H]1CN([C@H](C)CO)C(=O)c2cccc(NC(=O)CCCCCC(=O)Nc3ccccc3N)c2O[C@H]1CN(C)Cc1ccc(Oc2ccccc2)cc1", "inhibition": "28.2% (active)"}, {"smiles": "CN(c1ccccc1)S(=O)(=O)c1ccc2[nH]c(=O)[nH]c2c1", "inhibition": "-0.22% (inactive)"}, {"smiles": "COc1ccc(NC(=O)N[C@H]2CC[C@H](CCn3cc(-c4ccccc4F)nn3)O[C@H]2CO)cc1", "inhibition": "-0.072% (inactive)"}, {"smiles": "CO[C@@H]1CN(C)C(=O)c2cc(NC(C)=O)ccc2OC[C@H](C)N(C(=O)CC2CC2)C[C@@H]1C", "inhibition": "0.181% (inactive)"}, {"smiles": "O=C(Cc1ccncc1)N[C@@H]1CC[C@H](CCn2cc(-c3ccccc3F)nn2)O[C@H]1CO", "inhibition": "1.05% (inactive)"}, {"smiles": "CC(=O)N(C)C[C@H]1Oc2ncc(-c3cccc(F)c3)cc2C(=O)N([C@@H](C)CO)C[C@H]1C", "inhibition": "25.3% (active)"}, {"smiles": "CS(=O)(=O)Nc1ccc2c(c1)[C@H]1C[C@@H](CC(=O)NCCc3ccccc3)O[C@@H](CO)[C@H]1O2", "inhibition": "21.9% (active)"}, {"smiles": "CCc1nnc(NC(=O)CCC(=O)N2CCN(c3cc(C)ccc3C)CC2)s1", "inhibition": "18.5% (active)"}, {"smiles": "O=S(=O)(c1ccccc1)N1C[C@@H]2[C@H](c3ccccc31)[C@H](CO)N2Cc1ccccn1", "inhibition": "1.34% (inactive)"}, {"smiles": "CO[C@@H]1CN(C)C(=O)c2cc(NC(=O)C3CC3)ccc2OC[C@@H](C)N(Cc2nccs2)C[C@@H]1C", "inhibition": "-0.135% (inactive)"}, {"smiles": "C[C@@H]1CN([C@@H](C)CO)C(=O)c2cccc(NC(=O)c3cnccn3)c2O[C@H]1CN(C)Cc1ccc(C(=O)O)cc1", "inhibition": "-1.49% (inactive)"}, {"smiles": "COc1ccc(S(=O)(=O)Nc2ccc3c(c2)C(=O)N([C@@H](C)CO)C[C@@H](C)[C@H](CN(C)Cc2ccc(C(F)(F)F)cc2)OCCCC[C@@H](C)O3)cc1", "inhibition": "16.7% (active)"}, {"smiles": "O=[N+]([O-])c1ccc2oc(-c3cccc(O)c3)nc2c1", "inhibition": "18.3% (active)"}, {"smiles": "COc1ccccc1-c1cn(CC[C@@H]2CC[C@@H](NC(=O)c3ccccc3F)[C@H](CO)O2)nn1", "inhibition": "-1.68% (inactive)"}, {"smiles": "COc1ccccc1NC(=O)Nc1ccc2c(c1)OC[C@H](C)NC[C@H](C)[C@@H](OC)CN(C)C2=O", "inhibition": "6.5% (inactive)"}, {"smiles": "C[C@H](CO)N1C[C@H](C)[C@H](CN(C)S(=O)(=O)c2ccc(F)cc2)OCCCC[C@H](C)Oc2ccc(NS(=O)(=O)c3ccc(Cl)cc3)cc2C1=O", "inhibition": "17.6% (active)"}, {"smiles": "C[C@H]1CCCCO[C@@H](CN(C)Cc2ccc3c(c2)OCO3)[C@@H](C)CN([C@@H](C)CO)C(=O)c2cc(NC(=O)Nc3ccc(F)cc3)ccc2O1", "inhibition": "1.57% (inactive)"}, {"smiles": "Cn1cnc(CCNC(=O)C[C@@H]2CC[C@H]3[C@@H](COC[C@@H](O)CN3C(=O)Nc3ccc(Cl)cc3)O2)c1", "inhibition": "-1.27% (inactive)"}]}]}
